Unmarked numbers belong to inactive results. The source made the active and inactive calls. How the calls were made is not given here.
Biological target: L-lactate dehydrogenase (Plasmodium falciparum (isolate CDC / Honduras)) (UniProt Q27743)
Experiment: PfLDH activity inhibition – cell lysate, 3D7 strain, counter-screen for P. falciparum growth inhibition project (AID 2304);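 further: 0% = vehicle and 100% = reference inhibitor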
Settings: P. falciparum 3D7 crude extract, LDH APAD/NBT absorbance; at 2 µM; stronger effect = higher value

Chain of L-lactate dehydrogenase (Plasmodium falciparum (isolate CDC / Honduras)) (Q27743 whole entry, looked up): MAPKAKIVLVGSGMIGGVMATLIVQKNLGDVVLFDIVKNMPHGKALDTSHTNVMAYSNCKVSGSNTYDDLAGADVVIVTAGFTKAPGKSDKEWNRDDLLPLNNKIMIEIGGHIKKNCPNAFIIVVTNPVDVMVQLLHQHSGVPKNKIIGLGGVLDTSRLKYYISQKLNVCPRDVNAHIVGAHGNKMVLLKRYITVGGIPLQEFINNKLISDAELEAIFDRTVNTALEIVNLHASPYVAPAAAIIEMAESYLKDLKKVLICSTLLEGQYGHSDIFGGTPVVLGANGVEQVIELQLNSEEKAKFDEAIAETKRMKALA

SMILES | inhibition
CC1CCC2(CC1)N=C(N)N=C(N)N2OCc1cc2ccccc2c2ccccc12 (configuration not stated) | -2%
Cc1ccccc1CCNC(=O)c1cnc(N2CCN(c3ccncc3)CC2)c(Cl)c1 | -2%
CCCN(CCC)CCOc1ccc(C(O)(C#CC(O)(c2ccc(OCCN(CCC)CCC)cc2)c2cccc(Cl)c2)c2cccc(Cl)c2)cc1 (configuration not stated) | 6%

Test system: not listed separately
Experiment: inhibition of 3D7 malaria parasite growth – strain 3D7 (AID 2306);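 further: 0% = DMSO wells and 100% = chloroquine plus artemisinin control wells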
Settings: P. falciparum 3D7 erythrocytic growth, LDH absorbance, 72 h; at 2 µM; stronger effect = higher value

SMILES | growth inhibition
CCn1c(Cc2ccccc2)nnc1SCC(=O)N1c2ccccc2Sc2ccccc21 | 99% (active)
CCCc1ccc(S(=O)(=O)NC2CCN(c3ccnc(Nc4ccc(OC)cc4)n3)C2)cc1 (configuration not stated) | 89% (active)
CCc1cc2c(O)c([N+](=O)[O-])c(=O)oc2cc1OCCCCCOc1cc2oc(=O)c([N+](=O)[O-])c(O)c2cc1CC | 99% (active)
CCCCOc1ccc(C(O)C(CN2CCCCC2)c2ccccc2)cc1 (configuration not stated) | 90% (active)
O=C(Cc1cccs1)NCC(c1ccccc1Cl)c1c[nH]c2ccccc12 (configuration not stated) | 91% (active)
O=C(Nc1ccc(OC2CCN(Cc3ccc(F)cc3)CC2)cc1)c1cccs1 | 84% (active)
Cc1cc(C(F)(F)F)n2nc(C(=O)N(Cc3cncn3Cc3cccc(F)c3)CC3CC3)cc2n1 | 101% (active)
O=C(/C=C/c1ccc(Cl)c(Cl)c1)NCCCCCN1CCCN(C(=O)Nc2ccc(F)c(Cl)c2)CC1 | 95% (active)
COc1ccc(CN2CCC(NCc3cccc(C(F)(F)F)c3)CC2)cc1 | 99% (active)
Cc1cccc2[nH]c(-c3cccc(-c4cccc(NC(=O)C5CC(=O)Nc6ccccc65)c4)c3)nc12 (configuration not stated) | 85% (active)
COc1ccc2ccccc2c1C=NNc1ccnc2cc(Cl)ccc12 | 100% (active)
Cc1nn(-c2ccc(Cl)cc2)c2[nH]c(CN3CCN(c4cccc(Cl)c4)CC3)cc(=O)c12 | 98% (active)
O=C(Nc1cccc(CN2CCCN(Cc3ccc(O)cc3)CC2)c1)c1cc(F)cc(F)c1 | 100% (active)
CC(C)N(CCOc1ccc2c(c1)N(C(=O)Nc1cc(Br)cc(C(F)(F)F)c1)CC2)C(C)C | 101% (active)
Cc1ccc2cc(NC(=O)CCCCCCCON3C(N)=NC(N)=NC34CCCCC4)ccc2n1 | 98% (active)
CCOc1ccc(-c2cc3nc(C4CCNCC4)c(C(=O)Nc4ccc(C)cc4Cl)cn3n2)cc1 | 95% (active)
COc1ccccc1CNc1nc(Nc2ccccc2C)nc2ccccc12 | 101% (active)

SMILES | growth inhibition
O=C(/C=C/c1ccccc1)N1CCOC(CCN2CCC(c3ccccc3)CC2)(c2ccc(Cl)c(Cl)c2)C1 (configuration not stated) | 89% (active)
COCCCNc1sc(S(=O)(=O)c2ccccc2)nc1S(=O)(=O)c1ccc(Cl)cc1 | 95% (active)
CC(C)c1ccc(NC(=O)c2ccc(C(=O)NCC3CCN(CC4CCCCC4)CC3)cc2)cc1 | 92% (active)
CCOC(=O)C(NC(=O)c1ccc([N+](=O)[O-])o1)C(C)C (configuration not stated) | 87% (active)
O=C(Nc1cccc(OCCN2CCCC2)c1)Nc1ccc(Cl)c(Cl)c1 | 98% (active)
COc1ccc2ccccc2c1CNCC1CCN(CC2CCCCC2)CC1 | 98% (active)
COc1cc2c(cc1S(=O)(=O)c1ccc(NC(=O)Nc3ccc(F)cc3)cc1)CCN(C)CC2 | 99% (active)
CCNc1cc(C(=O)N[C@@H](Cc2ccoc2)[C@H](O)CNC(C)CCCC(C)C)cc(N2CCCCS2(=O)=O)c1 (some centres not stated) | 99% (active)
O=c1cc(NCCC(CNCc2ccc(Br)o2)NCc2cc(Br)cc(Br)c2)[nH]c2ccccc12 (configuration not stated) | 98% (active)
CCNc1cc(C(=O)N[C@@H](Cc2ccccc2)[C@H](O)CNC(C)(C)CC(C)(C)C)c(F)c(N2CCCCS2(=O)=O)c1 | 94% (active)
CS(=O)(=O)c1ccc(CCNCc2ccc(-c3ccc(CN(C(=O)C4CC(=O)c5ccccc54)C4CCN(Cc5ccccc5)CC4)cc3)nc2)cc1 (configuration not stated) | 100% (active)
O=C(NC1CCCCC1)N(Cc1ccc(-c2ccc(CNC3CCCC3)cc2)cc1)C1CCN(Cc2ccccc2)CC1 | 99% (active)
CCCCCCCCc1[nH]c(C)c(Br)c(=O)c1Br | 96% (active)
O=C1C[C@@H]([S@@](=O)Cc2nccs2)N1CCOCCCCCCc1ccc(Cl)cc1 | 91% (active)
Cc1ccc2[nH]c3c(NCCCN4CCOCC4)ncnc3c2c1 | 101% (active)
c1ccc2c(c1)CN(Cc1cc3ccccc3[nH]1)CC1(CCN(Cc3c[nH]c4cnccc34)CC1)O2 | 101% (active)
CC1(C)N=C(N)N=C(N)N1OCCCc1cc(Cl)c(Cl)cc1Cl | 95% (active)
